The nature of assay [1]: inhibitors of TNFa-induced NFkB p65 translocation, primary screen, imaging, HUVEC, MLSMR starter and 10KST1 sets (AID 438;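 active = inhibition above 20% together with a positive visual image hit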;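 note: compound added about 3h40 before a 20 min TNFalpha stimulation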;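 for inhibition: signal is the nuclear over cytoplasmic p65 intensity ratio per well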). Conditions: HUVEC TNFa-induced p65 nuclear translocation; cell count: measured here: nuclei count (cytotoxicity indicator), at 2.08 µM; inhibition: at 2 µM, stronger effect = higher value, 0% TNFa-plus-vehicle, 100% no-TNFa wells.
A short description of assay [2]: inhibitors of mutant huntingtin aggregation, primary screen, imaging, exon1htt(103Q)mCFP cells, high-content imaging (AID 483).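 For nuclei count: percent of the per-plate median nuclei count of sample wells.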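 Note: compound exposure lasted 3 days before fixation.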 Conditions: exon1htt(103Q)mCFP cell line, aggregate imaging, at 2 µM; inhibition of aggregation: stronger effect = higher value; nuclei count: measured here: cell count, toxicity.
Assay [3] in a line: inhibitors of E-selectin induction by TNFa, primary screen, imaging, HUVEC, immunofluorescence, MLSMR starter and 10KST1 sets (AID 487;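 active = visually confirmed hit in the image check and inhibition above 20%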;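 for inhibition: signal is fraction of cell area covered by stained E-selectin grains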;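 for nuclei count: 100% = median nuclei count of all wells on the same plate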). Conditions: HUVEC TNFalpha-induced E-selectin immunofluorescence imaging, at 2 µM; inhibition: stronger effect = higher value; nuclei count: measured here: cell number, toxicity.
Assay [4] concerns the target Voltage-gated potassium channel subunit beta-2 (Rattus norvegicus) (UniProt P62483). The assay can be described thus: KvBeta enzyme negative modulators, primary screen, biochemical, NADPH fluorescence (AID 622;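 active = fluorescence slope higher than the sample average by over 3 SD, cut at about -0.22 in these data, passing the limit was not always enough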;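 note: slope of raw intensity against log time taken from 70 to 1610 s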). Conditions: recombinant KvBeta, 4-cyanobenzaldehyde reduction, at 10 µM, stronger effect = higher value.
The target is the same in assay [5]. Kind of assay: KvBeta positive modulators, primary screen, biochemical, NADPH fluorescence (AID 623;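 active = NADPH fluorescence slope more negative than the mean of all samples by about 3 SD, 99.7% confidence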;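 note: fluorescence intensity change per second fitted from 20 to 320 s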). Conditions: Recombinant KvBeta, NADPH fluorescence decrease slope, 10 min; at 10 µM; stronger effect = lower value.
Assay [6] addresses Alpha-2C adrenergic receptor (Homo sapiens) (UniProt P18825). The assay can be described thus: modulators of alpha2C/GIRK thallium flux, primary screen, cell-based, HEK293 alpha2C/GIRK1/2 (AID 624;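 active = fluorescence slope after compound addition differing from the mean of all screened samples at 99.7% confidence, in either direction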;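 note: slope of fluorescence ratio to pre-addition baseline per second over 15 to 24 s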). Conditions: thallium flux BTC fluorescence, at 10 µM, actives lie on both sides.
Assay [7] can be described thus: inhibitors of Sendai virus-induced IRF3 signaling, primary screen, TLR/RLR signaling modifier project, cell-based, Sendai virus stimulus, luciferase, 10K MLSCN set (AID 602276;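 active = inhibition at or above 50% at 10 µM; inactive = inhibition below 50%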;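 note: firefly luciferase from ISG56 promoter only with Renilla not read in this screen; 0% = Sendai virus plus DMSO and 100% = medium plus DMSO without virus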). To be noted: HEK293 RL24 IRF3 luciferase reporter, at 10 µM, stronger effect = higher value. Background: Reporter assays use an easily measured gene product as a stand-in for the process of interest.
Assay [8] can be described thus: inhibitors of poly I:C-induced TLR3 signaling, primary screen, cell-based, poly I:C stimulus, luciferase, 10K MLSCN set (AID 602277;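 active = inhibition of the reporter signal at or above 50%; inactive = inhibition below 50%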). Conditions: HEK293-TLR3 RL24 IRF3 luciferase reporter, at 10 µM, stronger effect = higher value.

The source made the active and inactive calls.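 Rule for the calls, unless noted: active = visual image review flags a hit and inhibition of aggregation exceeds 20%; inconclusive = visual hit but inhibition at or below 20%; inactive = no hit on visual image review.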

Alpha-2C adrenergic receptor (Homo sapiens), sequence (P18825 whole entry, looked up): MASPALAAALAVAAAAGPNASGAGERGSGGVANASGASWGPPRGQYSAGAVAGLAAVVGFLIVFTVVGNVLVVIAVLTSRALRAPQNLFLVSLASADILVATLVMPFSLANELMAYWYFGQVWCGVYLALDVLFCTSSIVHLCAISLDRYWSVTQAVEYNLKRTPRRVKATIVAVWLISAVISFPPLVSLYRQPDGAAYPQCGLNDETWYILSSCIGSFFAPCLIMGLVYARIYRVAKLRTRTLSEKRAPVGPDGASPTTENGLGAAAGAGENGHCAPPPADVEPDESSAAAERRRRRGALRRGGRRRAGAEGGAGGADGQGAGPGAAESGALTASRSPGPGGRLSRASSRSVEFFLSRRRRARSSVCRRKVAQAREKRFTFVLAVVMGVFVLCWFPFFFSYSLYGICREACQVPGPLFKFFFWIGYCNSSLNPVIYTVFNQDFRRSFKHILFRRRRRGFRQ
Voltage-gated potassium channel subunit beta-2 (Rattus norvegicus), sequence (P62483 whole entry, looked up): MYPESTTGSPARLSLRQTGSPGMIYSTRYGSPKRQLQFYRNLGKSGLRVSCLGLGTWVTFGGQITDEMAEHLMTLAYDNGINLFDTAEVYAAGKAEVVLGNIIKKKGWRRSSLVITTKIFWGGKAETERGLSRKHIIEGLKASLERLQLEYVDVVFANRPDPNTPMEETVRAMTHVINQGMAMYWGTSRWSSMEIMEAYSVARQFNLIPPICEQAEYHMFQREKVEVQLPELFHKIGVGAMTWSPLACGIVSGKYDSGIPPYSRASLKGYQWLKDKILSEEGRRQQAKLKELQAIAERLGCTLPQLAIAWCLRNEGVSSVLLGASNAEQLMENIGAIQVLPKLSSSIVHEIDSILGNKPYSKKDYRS

With `NC(=O)c1ccccc1NC(=O)CCCN1C(=O)CCC1=O`, the cell count in assay [1] turned out to be 567. In addition, the inhibition in assay [1] was -1.8% (inactive); in assay [3], -30.7% (inactive); in assay [7], 2.16% (inactive); in assay [8], 13.3% (inactive). The inhibition of aggregation in assay [2] was -7.8% (inactive). For the same molecule, the nuclei count in assay [2] is 104%; in assay [3], 92.1%. Further, the fluorescence slope in assay [4] was -0.601 (inactive). Further, the NADPH fluorescence slope in assay [5] was -1.2e-05 (inactive). In assay [6], the slope was 0.00648 (inactive).
As for `CCOc1cc(C(=O)Nc2ncccn2)cc(OCC)c1OCC`, the cell count in assay [1] was 280. Also, the inhibition in assay [1] is 6.6% (inactive); in assay [3], -193% (inactive); in assay [7] it was 8.28% (inactive); in assay [8], 27.2% (inactive). Besides, the inhibition of aggregation in assay [2] was 38% (active). Also, the results for the nuclei count in assay [2] and in assay [3] were 103% and 100%, respectively. For the same molecule, the fluorescence slope in assay [4] was -0.476 (inactive). Moreover, the NADPH fluorescence slope in assay [5] is -2.8e-05 (inactive). Besides, the slope in assay [6] was 0.0062 (inactive).
For the molecule `CN(CC(=O)Nc1nccs1)S(=O)(=O)c1ccc(F)cc1`, in assay [1], the cell count was 352. For the same molecule, the inhibition is -6.5% (inactive) in assay [1], -35.4% (inactive) in assay [3], -24.4% (inactive) in assay [7] and 1.06% (inactive) in assay [8]. In assay [2], the inhibition of aggregation is -4.8% (inactive). Also, the nuclei count was determined as 110% in assay [2] and 101% in assay [3]. For the same molecule, the fluorescence slope in assay [4] is -0.465 (inactive). The NADPH fluorescence slope in assay [5] was -9.5e-06 (inactive). The slope in assay [6] was 0.00636 (inactive).
For the molecule `Cc1cc(C)cc(-n2nnc(C(=O)NCc3ccc4c(c3)OCO4)c2N)c1`, the cell count in assay [1] turned out to be 571. Also, the inhibition in assay [1] was 7.5% (inactive); in assay [3], -17.7% (inactive); in assay [7], 7.67% (inactive); in assay [8], 22.1% (inactive). In assay [2], the inhibition of aggregation is -33.1% (inactive). In addition, the nuclei count in assay [2] and in assay [3] was 108% each time. In addition, the fluorescence slope in assay [4] was -0.572 (inactive). The NADPH fluorescence slope in assay [5] was 2.9e-05 (inactive). For the same molecule, in assay [6], the slope was 0.00545 (inactive).
With `COCCn1c(C)cc(C(=O)COC(=O)CCN2C(=O)c3ccccc3C2=O)c1C`, the cell count in assay [1] was 287. The inhibition in assay [1] was 3.2% (inactive); in assay [3], -6.1% (inactive); in assay [7] it was 3.96% (inactive); in assay [8] it was 4.05% (inactive). Besides, the inhibition of aggregation in assay [2] is 17.1% (inactive). For the same molecule, the figures for the nuclei count in assay [2] and in assay [3] were 96.8% and 97.3%, respectively. In assay [4], the fluorescence slope was -0.528 (inactive). The NADPH fluorescence slope in assay [5] is 6.5e-06 (inactive). Moreover, the slope in assay [6] was 0.00506 (inactive).
For `CN(C)CCN1C(=O)c2oc3ccc(Cl)cc3c(=O)c2C1c1cccc(Br)c1` (centres undefined), in assay [1], the cell count was 229. Besides, the inhibition was -8.1% (inactive) in assay [1], -36.3% (inactive) in assay [3], 17.2% (inactive) in assay [7] and 49.7% (inactive) in assay [8]. In assay [2], the inhibition of aggregation is 13.3% (inactive). The nuclei count in assay [2] is 83.3%; in assay [3], 89.9%. In addition, the fluorescence slope in assay [4] is -0.412 (inactive). In addition, the NADPH fluorescence slope in assay [5] is -1.4e-05 (inactive). For the same molecule, the slope in assay [6] was 0.00335 (inactive).
As for `c1ccc(CC2CCN(C(c3cccs3)c3nnnn3C3CCCC3)CC2)cc1` (centres undefined), in assay [1], the cell count came to 743. Also, the inhibition in assay [1] is -37.8% (inactive); in assay [3], -31.1% (inactive); in assay [7], -0.349% (inactive); in assay [8] it was 20.3% (inactive). For the same molecule, the inhibition of aggregation in assay [2] is 7.1% (inactive). The results for the nuclei count in assay [2] and in assay [3] were 108% and 99.9%, respectively. In addition, in assay [4], the fluorescence slope is -0.558 (inactive). The NADPH fluorescence slope in assay [5] was 3.9e-05 (inactive). Further, in assay [6], the slope is 0.00517 (inactive).
As for `Cn1cc(C2NC(=O)c3c(sc4c3CCCC4)N2)c2ccccc21` (centres undefined), the cell count in assay [1] was 561. Further, the inhibition in assay [1] is 9.2% (inactive); in assay [3], -37.2% (inactive); in assay [7], 2.79% (inactive); in assay [8] it was 21.2% (inactive). Moreover, the inhibition of aggregation in assay [2] is 17.3% (inactive). Besides, the values for the nuclei count in assay [2] and in assay [3] were 98.8% and 112%, respectively. Besides, in assay [4], the fluorescence slope was -0.384 (inactive). The NADPH fluorescence slope in assay [5] was 3.8e-05 (inactive). Besides, the slope in assay [6] is 0.00476 (inactive).
For `CCCOC(=O)C1C2C=CC3(CN(c4cccc(Cl)c4)C(=O)C13)O2` (centres undefined), the cell count in assay [1] was 743. For the same molecule, the inhibition is -5.5% (inactive) in assay [1], -55.3% (inactive) in assay [3], 12.8% (inactive) in assay [7] and 28.1% (inactive) in assay [8]. Further, the inhibition of aggregation in assay [2] is -3.6% (inactive). Besides, the nuclei count in assay [2] came out at 95.4%; in assay [3], 116%. In assay [4], the fluorescence slope was -0.491 (inactive). Also, the NADPH fluorescence slope in assay [5] is 1.7e-05 (inactive). The slope in assay [6] is 0.00748 (inactive).

One may read the inhibition as the relative decrease from the control value, in per cent.

(Values after PubChem BioAssay.)
